The sample as a whole holds a higher share of hits than the screen did.
HT1080 IDH1KD tx: toxicity to HT-1080 IDH1 knockdown cells (counter line) | HT-1080 IDH1 knockdown viability, ATP luminescence, 48 h | Potency, µM (highest dose often 46.1 µM), inactives show top-dose activity, negative = toxicity, usual class: cytotoxic | 2% of 360,000 active | AID 686971;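 further: potency means the concentration at half of the fitted maximal effect; 0% = DMSO wells and -100% = cell-free medium wells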
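After a 2 h attachment period, IDH1KD HT-1080 cells took pin-transferred compound for 48 h at 37 °C; ATP-based luminescence after 10 min room-temperature reagent incubation reported viability.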
12-LOX inh: blocks human arachidonate 12S-lipoxygenase; purified 12hLO, xylenol orange hydroperoxide absorbance; Potency, µM (highest dose often 108 µM), for the others: at the top dose activity change, negative = inhibition, usual class: inhibitors; P18054; 1.1% of 580,000 active; further: potency means the concentration at half of the fitted maximal effect
Target sequence (P18054 whole entry, looked up): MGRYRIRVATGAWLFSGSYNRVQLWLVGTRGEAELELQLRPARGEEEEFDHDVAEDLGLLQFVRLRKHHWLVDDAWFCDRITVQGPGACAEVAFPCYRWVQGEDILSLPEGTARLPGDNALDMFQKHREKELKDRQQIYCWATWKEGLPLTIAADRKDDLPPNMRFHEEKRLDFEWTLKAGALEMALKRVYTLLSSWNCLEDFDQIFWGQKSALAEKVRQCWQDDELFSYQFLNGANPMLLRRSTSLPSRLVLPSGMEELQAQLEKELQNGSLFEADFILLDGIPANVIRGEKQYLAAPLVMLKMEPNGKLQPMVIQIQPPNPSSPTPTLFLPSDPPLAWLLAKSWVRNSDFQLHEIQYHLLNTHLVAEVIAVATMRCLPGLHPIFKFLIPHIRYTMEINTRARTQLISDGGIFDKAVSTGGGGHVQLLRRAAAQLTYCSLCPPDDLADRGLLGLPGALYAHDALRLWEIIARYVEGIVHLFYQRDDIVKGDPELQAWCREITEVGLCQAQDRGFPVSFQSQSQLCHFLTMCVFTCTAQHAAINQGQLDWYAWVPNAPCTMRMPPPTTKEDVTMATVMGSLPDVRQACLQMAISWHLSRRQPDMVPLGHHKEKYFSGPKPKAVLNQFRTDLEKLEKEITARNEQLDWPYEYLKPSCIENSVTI
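Purified human 12hLO at 150 nM in 25 mM Hepes, 0.01% Triton X-100, pH 7.0, preincubated 15 min at room temperature with compound. Reaction started with 40 uM arachidonic acid, 30 min at room temperature. Hydroperoxide measured by Fe-xylenol orange, 573/405 nm absorbance ratio.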
HT1080NT lethal: kills 2HG-producing HT-1080-NT fibrosarcoma cells; Potency, µM (doses to about 46.1 µM), inactives show at the top dose activity, negative = less viability, actives largely listed as cytotoxic; HT-1080-NT fibrosarcoma viability, CellTiter-Glo ATP luminescence, 48 h; 1.6% of 360,000 active;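 further: NT is the 2HG producing partner of a matched IDH1 knockdown line; potency means the concentration at half of the fitted maximal effect; 0% = DMSO-treated cells and -100% = media-only wells without cells; nearly all actives have a fitted effect of over 55% in size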
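A 48-hour cytotoxicity screen used HT-1080-NT cells plated 2 hours before compound delivery. ATP-based CellTiter-Glo luminescence measured viability, normalized to DMSO and no-cell controls.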
TDP1 cell CPT: DT40-hTDP1 cell growth loss with CPT; AID 686979; chicken DT40 Tdp1-/-;hTDP1 cells + 20 nM CPT, ATP luminescence, 48 h; Potency, µM (series often up to 46.2 µM), for inactives: top-dose activity change, negative = growth inhibition, usual class: inhibitors; 12% of 420,000 active; further: potency means the concentration at half of the fitted maximal effect; nearly all actives have a fitted effect of over 55% in size
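Chicken DT40 Tdp1-/- cells complemented with human TDP1, 400 cells/well, exposed to compounds plus 20 nM camptothecin for at least 48 h at 37 C; viability read as ATP content by CellTiter-Glo luminescence.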
IL1B secr inh: inflammasome signaling inhibition, IL-1 beta readout; THP-1 LPS/ATP IL-1B secretion, AlphaLISA, 16 h; active compounds read low; activity change, % at 57.5 µM; 4.7% of 360,000 active; in the data active means activity change below about -50%; inconclusive means mostly about -30% to -49%
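Secreted IL-1B measured by AlphaLISA bead assay after 16 h compound exposure of THP-1 cells; compounds (final up to 57.5 uM) added 1 h before LPS (250 ng/mL) and ATP (1.25 mM) stimulation; lower signal means less secretion.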
TDP1 cell noCPT: qHTS for Inhibitors of human tyrosyl-DNA phosphodiesterase 1 (TDP1): qHTS in cells in absence of CPT. 15% of 420,000 active. AID 686978, 2013. Potency, µM (series often up to 46.2 µM), inactives show at the highest dose activity change, negative = growth inhibition, most hits filed as inhibitors. DT40 Tdp1-/- hTDP1 cells, no CPT, ATP luminescence, 48 h; further: potency means the concentration at half of the fitted maximal effect; nearly all actives have a fitted effect of over 55% in size
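No-CPT arm: Tdp1-/-;hTDP1 DT40 cells (400/well) plus compounds, incubated ≥48 hr at 37 °C. Readout CellTiter-Glo luminescence.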
* = called active by the depositor; ? = inconclusive; . = not tested or not shown; [ ] = another dose, or the depositor's remark. Unless noted, the call rests on the fitted dose curve; in most records, active means well fitted curve in the direction sought with a large enough effect; inconclusive means small, poorly fitted or top-dose-only effect, or another doubt; inactive means no such curve, though single readings can be large; an effect the other way counts as inactive or inconclusive. Unless noted, on the % scale 0 is the no-effect control and ±100 the full control effect.

SMILES	HT1080 IDH1KD tx	12-LOX inh	HT1080NT lethal	TDP1 cell CPT	IL1B secr inh	TDP1 cell noCPT
COc1cc(Cl)c(C)cc1NC(=O)CSc1cc(Cl)ccc1Cl	-7%	?	-6%	?	24	23µM*
COc1ccccc1N1CCN(C(=O)c2ccccc2N(C)S(=O)(=O)c2ccc(C)cc2)CC1	6%	-13%	-2%	?	5	16µM*
CCOc1ccc(C(=O)C(C)OC(=O)Cn2[nH]c(=O)c3ccccc3c2=O)cc1 (stereo not drawn)	0%	200%	-3%	-26%	0	-27%
Cc1cccc(NC(=O)C2CCN(S(=O)(=O)c3ccc4c(c3)CCCC(=O)N4)CC2)c1	.	-32%	.	.	.	.
Cn1ncc(N2CCC(NC(=O)Cc3cccs3)CC2)cc1=O	.	22%	.	.	.	.
COc1ccc(OCCSc2nc(N)cc(N)n2)cc1	-21%	-9%	-12%	-4%	0	?
COc1ccc2oc3cc(C)[n+]([O-])c(-c4ccc(Br)cc4)c3c2c1	-5%	-26%	-8%	?	-3	0.0082µM*
Cc1ccc(S(=O)(=O)Nc2ccc3c(c2)nc2n3CCN(Cc3ccccc3)C2)cc1	-22%	-12%	-14%	16µM*	-69*	?
O=C(NCCc1ccc(F)cc1)C(=O)NCC1CCCN1S(=O)(=O)c1ccccc1 (stereo not drawn)	?	15%	-19%	10µM*	-80*	8.2µM*
CCOc1ccc(Nc2nc(C)c(NC(=O)c3cccc(F)c3)c(Nc3ccc(OCC)cc3)n2)cc1	.	?	.	0.65µM*	.	0.52µM*
CCOc1ccc(NS(=O)(=O)c2cc(OC)ccc2OC)cc1	?	4%[57.4 µM]	-2%	-18%	14	?
Nc1cc(N)nc(SCCC(=O)Nc2cc(Cl)ccc2Cl)n1	.	-22%	.	.	.	.
O=C(c1cccc(Br)c1)N1CCC(n2c(=O)[nH]c3ccccc32)CC1	.	-16%	.	.	.	.
O=S(=O)(Nc1ccc2c(c1)nc1n2CCN(Cc2ccccc2)C1)c1ccc(Cl)cc1	-27%	-18%	-24%	18µM*	-55*	15µM*
O=C(Oc1ccc(Cl)c2cccnc12)c1cccc([N+](=O)[O-])c1	-1%	-14%	-10%	1.3µM*	-18	0.92µM*
Cc1cc(C)c(NS(=O)(=O)c2cc(-c3cnc(C4CC4)o3)ccc2C)c(C)c1	.	-3%	.	-21%	.	?
Cc1cccc(OCCNC(=O)c2ccc(Oc3ccc(C(F)(F)F)cc3[N+](=O)[O-])cc2)c1	-1%	-24%	-4%	-7%	-5	-22%
Cc1ccc(NC(=O)N2CCC(n3cnnc3C3CC3)C2)cc1C (stereo not drawn)	.	-30%	.	.	.	.
COc1ccc(Nc2c(-c3ccc(Cl)cc3)nc3cnccn23)cc1OC	.	?	.	-3%	.	?
CC(C)CCn1cnc2c1c(O)nc(=O)n2Cc1ccccc1	.	0%	.	.	.	.
CC(C)=CC[C@@H](O)C1=CC(=O)c2c(O)ccc(O)c2C1=O	.	2.2µM*	.	.	.	.
OC[C@@H]1CN(Cc2ccccc2)C[C@H](n2ccc3c(N4CCCC4)ncnc32)O1	26%	-7%	12%	-7%	-56*	?
O=C(NCC(c1cccnc1)N1CCc2ccccc2C1)C(=O)Nc1ccccc1 (stereo not drawn)	.	6%	.	21µM*	.	?
COc1ccccc1C(CCN(Cc1ccccc1)C(C)=O)c1ccco1 (stereo not drawn)	?	10%	?	?	-17	16µM*
Cn1c(SCc2cc(-c3cccs3)on2)nnc1-c1ccncc1	.	3%	.	.	.	.
SMILES	HT1080 IDH1KD tx	12-LOX inh	HT1080NT lethal	TDP1 cell CPT	IL1B secr inh	TDP1 cell noCPT
CC(C)C(=O)Nc1cccc(C(=O)NCc2ccc3c(c2)OCO3)c1	-13%	9%	-2%	-8%	7	-18%
CC(=O)c1ccc(-c2cnc3c(NC=O)cc(-c4cccc(C(=O)N(C)C)c4)cn23)cc1	?	-5%	?	5.2µM*	9	7.3µM*
Cc1ccc(S(=O)(=O)N2[C@@H](c3ccc(Cl)cc3)C(C(=O)O)=C[C@H]2CC2CCCC2)cc1	-7%	?	-2%	?	11	-26%
N#Cc1c(N)nc(SCc2ccccc2)c(C#N)c1-c1ccco1	8%[9.24 µM]	-61%	?	?	-73*	?
CCOC(=O)c1c(-c2ccc(C)o2)csc1NC(=S)NC(=O)N(C)C	13µM*	?	10µM*	?	54	?
CCCOc1nc2c(c(=O)n(C)c(=O)n2C)n1Cc1cccc2ccccc12	7%	1%	10%	12µM*	-16	6.5µM*
Cc1oc(-c2ccccc2Cl)nc1CN1CCCC1c1ccc(F)cc1 (stereo not drawn)	-5%	?	0%	?	11	-36%
CC(C)C(NC(=O)c1ccc(C(C)(C)C)cc1)C(=O)NCc1ccccn1 (stereo not drawn)	3%	3%	3%[9.24 µM]	9.2µM*	-20	?
CCc1ccccc1NC(=O)CN(C)C(=O)c1cc(=O)c2cc(C)ccc2o1	.	-2%	.	.	.	.
CCOc1cccc(C2C=C(c3ccc4c(c3)OCO4)NC(c3ccc(F)cc3)N2)c1O (stereo not drawn)	.	.	.	14µM*	.	13µM*
CCc1ccc(N2C=C(C(=O)OC)C(c3cccc4ccccc34)C(C#N)=C2N)cc1 (stereo not drawn)	?	?	?	13µM*	-10	8.2µM*
C/C(=N\Nc1cc(N2CCOCC2)ncn1)c1ccccc1	-9%	29%	-9%	23µM*	-79*	?
Cc1ccccc1N1CCN(c2ncnc3scc(-c4cccs4)c23)CC1	-16%	0%	3%	13µM*	-10	9.2µM*
O=C(O)CCn1ncc2cc(OCC3CCN(C(=O)OC4CCCC4)CC3)ccc21	.	17%[176 µM]	.	.	.	.
O=S(=O)(c1cccc(NC(=S)N2CCN(c3ccccc3)CC2)c1)C(F)F	1%	-3%	-1%	13µM*	-15	16µM*
CC1(C)Cc2cccc(OCC(=O)OCc3cc(=O)oc4ccc5ccccc5c34)c2O1	.	7%	.	.	.	.
